Shown are actives, neighbours in structure and some others; about 27% of the full set was active somewhere.
Cav3 T inh: human Cav3.2 channel inhibition, primary screen; O95180; Cav3.2-expressing cells, Fluo-4 calcium fluorescence FDSS; hits give low values; B-score at 10 µM; actives 4% (n = 100,000);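 active means single-dose well whose peak fluorescence ratio is a statistical outlier from its plate by either plate-standardised score or position-corrected B-score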
CYP2C9 activ: increases human cytochrome P450 2C9 activity. recombinant CYP2C9, luciferin-H conversion, luminescence; hits give high values; factor 1 = untreated enzyme, 0 = blocked. P11712. activation factor at 5 µM. AID 1024. actives 1.4% (n = 96,000);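 active means activation factor of 2 or more for CYP2C9 at a 5 µM dose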;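 further: 0 = sulfaphenazole-blocked wells and 1 = vehicle-only wells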
Target sequence (P11712 whole entry, looked up): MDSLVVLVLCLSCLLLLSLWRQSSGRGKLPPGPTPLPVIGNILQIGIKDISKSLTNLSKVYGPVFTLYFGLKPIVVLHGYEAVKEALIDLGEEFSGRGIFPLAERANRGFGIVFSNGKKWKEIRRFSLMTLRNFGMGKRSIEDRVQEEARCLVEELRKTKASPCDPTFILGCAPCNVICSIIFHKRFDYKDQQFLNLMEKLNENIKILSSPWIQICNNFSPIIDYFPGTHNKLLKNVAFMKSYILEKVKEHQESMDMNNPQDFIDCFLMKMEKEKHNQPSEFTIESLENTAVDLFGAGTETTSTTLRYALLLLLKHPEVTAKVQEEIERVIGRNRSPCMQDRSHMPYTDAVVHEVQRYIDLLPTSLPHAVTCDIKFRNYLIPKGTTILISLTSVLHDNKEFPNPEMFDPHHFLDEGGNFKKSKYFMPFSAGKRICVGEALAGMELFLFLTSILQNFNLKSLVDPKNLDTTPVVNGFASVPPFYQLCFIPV
CYP2C9 inh: blocks human cytochrome P450 2C9; P11712; CYP2C9 Supersomes, luciferin-H conversion, luminescence; inhibition, % at 5 µM; actives 20% (n = 96,000); AID 777;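 active means blocking of liver enzyme CYP2C9 beyond about 50% at 5 µM, limit read from the data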
CYP2C19 activ: cytochrome P450 2C19 (human) activation. P33261. activation factor at 5 µM. recombinant CYP2C19, luciferin-H EGE luminescence; hits give high values; 0 = fully inhibited enzyme, 1 = untreated enzyme. 96,000 tested, under 10 active. AID 1025;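 active means activation factor of at least 2 at 5 µM in the primary screen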;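 further: 0 = wells with 2.5 mM tranylcypromine and 1 = vehicle-only wells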
CYP2C19 inh: human CYP2C19 inhibition; CYP2C19 Supersomes, luciferin-H EGE luminescence, 30 min; inhibition, % at 5 µM; actives 21% (n = 96,000); AID 778;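 active means CYP2C19 inhibition above a set limit at 5 µM in the primary screen, cut at about 50% in these data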;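 further: plate controls were negative control wells for no effect and 2.5 mM tranylcypromine positive control for full effect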
* = called active by the depositor; x = no result shown.

SMILES	Cav3 T inh	CYP2C9 activ	CYP2C9 inh	CYP2C19 activ	CYP2C19 inh
O=C(Cn1c(=O)n(Cc2ccccc2)c(=O)c2ccccc21)NCc1ccco1	-0.194	0.8	24.6	0.5	51.9*
CC(C)(C)n1nnnc1C(c1cccs1)N1CCN(Cc2ccc3c(c2)OCO3)CC1 (stereo unspecified)	0.375	0.6	38.3	0.5	52.7*
O=C(CCCC(=O)N(CC(=O)NC1CCCC1)C1CCCC1)Nc1ccccn1	0.284	0.9	14.6	0.7	32.2
CC(NC(=O)NC1CCCCC1)C(c1cccs1)N1CCN(c2ccccc2)CC1 (stereo unspecified)	-2.8	0.7	26.5	0.7	30.2
Cc1sc(NC(=O)c2ccco2)c(CN2CCN(c3ccccc3)CC2)c1C	x	0.2	80.4*	0.3	72.1*
CCSc1nnc(NC(=O)c2cnccn2)s1	1.19	1	-3.2	1.1	-5.8
Cn1cccc1Cc1nnc(SCC(=O)Nc2ccc3c(c2)OCO3)n1CCc1ccccc1	-9.23*	0.4	57.3*	0.4	55.4*
Cc1cc(C(=O)NNC(=S)NC(=O)/C=C/c2ccccc2Cl)n[nH]1	-3.16	0.7	26.9	1.2	-16.1
Cc1ccc(/C=N/N2CCN(Cc3ccc(Cl)cc3)CC2)o1	-0.499	0.4	63.1*	0.3	67.6*
COc1cc(C)c(Br)cc1S(=O)(=O)N1CCCC1	-0.514	2.8*	-178.3	0	95.5*
COCCn1c(C)cc(C(=O)CSc2ncn[nH]2)c1C	0.242	1.8	-83.3	0.6	44.8
CC(=O)c1cccc(NC(=O)Cc2cccs2)c1	1.3	0.8	21.7	0.7	30.2
CCOC(=O)c1ccc(NC(=O)C2CCCN(S(=O)(=O)c3cnc[nH]3)C2)cc1 (stereo unspecified)	2.15	0	95.7*	0.1	92.2*
CCC(C)(C)NC(=O)CN(C(=O)c1snc(C(N)=O)c1N)c1ccc2c(c1)OCO2	-0.126	0.4	56.8*	0.6	38.4
CCN1CCN(C(c2nnnn2Cc2ccc3c(c2)OCO3)C(C)C)CC1 (stereo unspecified)	0.148	x	x	x	x
Cc1cc(C)nc(SCc2nnc(SCC(=O)Nc3nc(-c4ccccc4)cs3)n2-c2ccccc2)n1	-8.36*	0.5	46.0	0.5	46.5
O=C(Nc1nnc(-c2ccccc2Cl)o1)c1ccco1	1.21	0.1	93.2*	0.9	9.7
Cc1cc(C)n(-c2nc(Nc3ccccc3)nc(-n3nc(C)cc3C)n2)n1	0.464	0.9	10.6	0.7	29.1
COc1cccc(Cn2cnc3c(NS(=O)(=O)c4ccc(Cl)cc4)c(C)c(C)cc32)c1	1.07	0.6	37.0	0.9	10.4
Cc1nc(CSc2ccc(Cl)cc2)cc(NCc2ccccc2)n1	-8.31*	0.1	91.1*	0.2	85.0*
Cc1ccc(C(=O)N2CC(C)OC(C)C2)c(Cl)c1 (stereo unspecified)	0.37	1.1	-5.3	0.8	20.0
COC(=O)CCCCCCCCC(=O)Nc1nc2ccccc2s1	-1.63	0.2	82.2*	0.4	62.8*
O=C(NCc1ccccc1)C(Cc1ccccc1)NS(=O)(=O)c1cccc2nsnc12 (stereo unspecified)	0.528	0.8	24.9	0.9	14.4
COc1ccc(CNC(=O)C2=C(C)C(=O)OC23CCC(C)CC3)cc1 (stereo unspecified)	0.53	0.7	25.4	0.5	54.8*
Cc1ccc(C)c(OCCCC(=O)Nc2nccs2)c1	-4.62*	0.7	30.2	0.5	45.1
SMILES	Cav3 T inh	CYP2C9 activ	CYP2C9 inh	CYP2C19 activ	CYP2C19 inh
CN(C)c1ccc(NC(=O)c2ccc(COc3cccc(Cl)c3)o2)cc1	-2.85	0.3	70.7*	0.7	31.3
Cc1cc(NC(=O)CCC(=O)N(CC(=O)NC2CCCC2)Cc2ccccc2Cl)no1	0.494	0.4	57.5*	0.6	41.1
C=C(C)CSc1nnc([C@@H](NC(=O)OC(C)(C)C)C(C)CC)o1 (stereo partly specified)	-2.2	0.5	52.0*	0.2	83.0*
CCOc1ccccc1NC(=O)CSc1nc(N)c(C#N)cc1C#N	0.036	0.8	23.6	1	-1.0
COc1cccc(OCc2nnc(SCC(=O)NCc3ccco3)n2C)c1	-0.0455	1	-4.2	1	-0.2
Cc1onc(-c2c(F)cccc2Cl)c1C(=O)NC1=NCCS1	0.0477	0.3	67.2*	0.5	53.6*
Cn1cc(S(=O)(=O)N2CCc3ccccc3C2)c(=O)n(C)c1=O	-0.683	1.2	-16.5	0.8	19.6
Cc1csc(SCC(=O)Nc2cc(C(C)(C)C)nn2-c2ccccc2)n1	-2.83	0.2	79.8*	0.3	70.8*
O=C(c1cccc(COCC(F)(F)C(F)F)c1)N1CCN(c2ccccc2)CC1	-2.46	0.6	36.0	0.5	45.5
CSc1nc2c(c(=O)[nH]1)C(c1cccs1)C1=C(CCCC1=O)N2 (stereo unspecified)	0.591	0.8	19.8	1	2.6
CCNC(=O)NC(=O)C(C)OC(=O)c1cccnc1SC (stereo unspecified)	-0.129	x	x	x	x
O=C(NC1CCCC1)C(c1c[nH]c2ccccc12)N(C(=O)Cn1nnc(-c2ccc(Cl)cc2)n1)c1ccccc1 (stereo unspecified)	-4.63	0.3	67.2*	0.7	30.3
C=CCSc1nc(N)c(C(=O)Nc2ccccc2C)cc1C(N)=O	x	0.3	66.4*	0.3	68.0*
Cc1cc(C)cc(NC(=O)CSc2nc(N)c(NC(=O)c3cccs3)c(=O)[nH]2)c1	2.43	x	x	x	x
Cc1nnc(SCC(=O)Nc2sc3c(c2C#N)CCCC3)[nH]c1=O	0.00579	0.2	79.4*	1	-1.0
CCOCCCNC(=O)c1ccc(Br)cc1	-0.292	0.9	6.3	0.8	17.9
c1cc2c3c(cccc3c1)NC1(CCCCCC1)N2	-0.907	0.4	61.9*	0.1	87.2*
O=C(N1CCCC1)C12CCC3CC(CC(C3)C1)C2	1.12	0.9	7.9	0.7	25.7
Cc1cc(C(=O)OCC(=O)Nc2cc(S(=O)(=O)N3CCOCC3)ccc2Cl)c(C)o1	-0.0639	0.2	79.6*	0.5	51.8*
COc1ccc(CN2CCCC2C(=O)Nc2ccc(OC)c(OC)c2)cc1OC (stereo unspecified)	0.409	0.5	49.9	0.5	54.0*
Cc1cccn2c(=O)c3cc(C(=O)NCCCn4ccnc4)n(C)c3nc12	x	0.4	60.5*	0.7	32.4
CN(C1CCS(=O)(=O)C1)S(=O)(=O)c1cccc2nsnc12 (stereo unspecified)	x	1.1	-9.8	1	-3.0
CC1CC1C(=O)OCC(=O)NCc1ccc(Cl)cc1 (stereo unspecified)	-0.666	0.5	53.0*	0	97.1*
N#Cc1nc(-c2ccccc2)oc1N1CCCCC1	-2.94	0.8	19.2	0.9	13.8
COc1ccccc1OCc1nc(Cc2ccc(Cl)cc2)no1	-5.18*	1.3	-33.1	0.1	93.6*
CCOC(=O)c1sc2cc([N+](=O)[O-])cc(SCC(C)C)c2c1N	-1.37	0.8	17.2	1.1	-7.0
CCCCCCCCCCC[C@@H](C[C@@H]1OC(=O)[C@H]1CCCCCC)OC(=O)[C@H](CC(C)C)NC=O	-0.257	x	x	x	x
